Source: paper PMC7862700, “An all-to-all approach to the identification of sequence-specific readers for epigenetic DNA modifications on cytosine”

Legend:
Experiment in all cases: DAPPL (digital affinity profiling via proximity ligation, sequencing); 10 mM Tris-HCl pH 7.5, 50 mM NaCl, 1 mM DTT, 4% glycerol, room temperature, 30 min; GST-TFs on glutathione beads, 16-mer random dsDNA library, 0.1% formaldehyde crosslink after washing; high values mean tight binding
Conditions in all cases: protein: recombinant; tags: N-terminal GST; dsDNA, one strand shown
FLI1 = biological target: T1, FLI1 (Homo sapiens, UniProt Q01543 1-452)
T1 sequence: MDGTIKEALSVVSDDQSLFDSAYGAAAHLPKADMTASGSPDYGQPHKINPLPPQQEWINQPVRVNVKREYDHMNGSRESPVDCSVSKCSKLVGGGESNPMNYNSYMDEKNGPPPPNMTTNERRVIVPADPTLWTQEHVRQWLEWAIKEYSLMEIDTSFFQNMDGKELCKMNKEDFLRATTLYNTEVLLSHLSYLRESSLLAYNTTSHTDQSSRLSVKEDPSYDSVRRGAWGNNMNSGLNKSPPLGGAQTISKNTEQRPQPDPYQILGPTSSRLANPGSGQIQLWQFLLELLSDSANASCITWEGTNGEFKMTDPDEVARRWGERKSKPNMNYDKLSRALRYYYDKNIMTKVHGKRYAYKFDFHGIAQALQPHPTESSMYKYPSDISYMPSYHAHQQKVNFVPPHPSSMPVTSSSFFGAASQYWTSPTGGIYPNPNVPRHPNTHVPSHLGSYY
Procedure, shortened: (§1)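 Human transcription factors fused to GST were expressed in yeast, captured on glutathione beads, given DNA barcodes and pooled with a GST-only negative control. Pools were incubated with 200 nmole of a 16-mer random double-stranded DNA library in Tris/NaCl/DTT/glycerol buffer at room temperature for 30 min. They were then washed, crosslinked with 0.1% formaldehyde, proximity-ligated (BsaI/T4 ligase, 1 h, 37 °C), PCR-amplified and sequenced on an Illumina NextSeq500. Binding signal is each 6-mer's read frequency for a factor divided by its frequency for the GST control.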

ELK1 = biological target: T2, ELK1 (Homo sapiens, UniProt P19419 1-428)
T2 sequence: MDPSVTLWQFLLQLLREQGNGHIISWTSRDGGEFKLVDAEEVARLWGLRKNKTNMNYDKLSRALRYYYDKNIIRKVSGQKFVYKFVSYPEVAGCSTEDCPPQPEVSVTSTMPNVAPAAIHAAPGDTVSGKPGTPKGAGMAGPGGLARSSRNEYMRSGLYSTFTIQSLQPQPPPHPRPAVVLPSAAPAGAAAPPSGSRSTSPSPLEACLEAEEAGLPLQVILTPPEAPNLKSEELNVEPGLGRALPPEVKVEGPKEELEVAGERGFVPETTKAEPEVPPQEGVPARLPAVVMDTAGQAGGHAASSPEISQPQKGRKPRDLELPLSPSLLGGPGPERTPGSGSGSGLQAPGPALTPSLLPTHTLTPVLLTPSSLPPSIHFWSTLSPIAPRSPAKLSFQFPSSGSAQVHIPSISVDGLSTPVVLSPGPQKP
Procedure, shortened: as §1

GABPA = biological target: T3, GABPA (Homo sapiens, UniProt Q06546 1-454)
T3 sequence: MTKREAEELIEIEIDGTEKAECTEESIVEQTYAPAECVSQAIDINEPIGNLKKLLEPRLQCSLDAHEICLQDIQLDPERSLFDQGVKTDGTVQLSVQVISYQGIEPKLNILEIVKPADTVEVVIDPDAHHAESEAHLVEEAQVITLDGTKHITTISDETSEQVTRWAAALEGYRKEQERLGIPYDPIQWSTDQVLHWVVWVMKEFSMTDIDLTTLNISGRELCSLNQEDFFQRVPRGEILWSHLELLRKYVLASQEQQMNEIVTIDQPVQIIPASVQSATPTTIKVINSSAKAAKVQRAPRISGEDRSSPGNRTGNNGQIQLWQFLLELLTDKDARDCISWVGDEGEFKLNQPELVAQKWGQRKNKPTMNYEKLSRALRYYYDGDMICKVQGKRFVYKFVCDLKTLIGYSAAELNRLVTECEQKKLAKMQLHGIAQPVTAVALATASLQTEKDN
Procedure, shortened: as §1

ERG = biological target: T4, ERG (Homo sapiens, UniProt P11308 1-479)
T4 sequence: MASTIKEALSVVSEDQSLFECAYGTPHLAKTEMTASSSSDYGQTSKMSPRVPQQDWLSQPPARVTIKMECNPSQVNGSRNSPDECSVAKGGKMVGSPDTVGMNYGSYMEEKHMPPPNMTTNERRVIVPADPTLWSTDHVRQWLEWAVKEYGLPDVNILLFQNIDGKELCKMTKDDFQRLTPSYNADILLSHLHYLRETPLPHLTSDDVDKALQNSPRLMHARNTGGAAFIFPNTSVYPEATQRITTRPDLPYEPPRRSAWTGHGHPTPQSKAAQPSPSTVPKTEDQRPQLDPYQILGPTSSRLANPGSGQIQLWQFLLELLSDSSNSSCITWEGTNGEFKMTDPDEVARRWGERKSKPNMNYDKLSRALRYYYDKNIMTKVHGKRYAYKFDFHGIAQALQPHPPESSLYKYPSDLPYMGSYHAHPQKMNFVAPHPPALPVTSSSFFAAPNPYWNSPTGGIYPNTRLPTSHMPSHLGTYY
Procedure, shortened: as §1

ELF1 = ELF1 (Homo sapiens, UniProt P32519 1-619)
Chain of ELF1 (P32519 whole entry): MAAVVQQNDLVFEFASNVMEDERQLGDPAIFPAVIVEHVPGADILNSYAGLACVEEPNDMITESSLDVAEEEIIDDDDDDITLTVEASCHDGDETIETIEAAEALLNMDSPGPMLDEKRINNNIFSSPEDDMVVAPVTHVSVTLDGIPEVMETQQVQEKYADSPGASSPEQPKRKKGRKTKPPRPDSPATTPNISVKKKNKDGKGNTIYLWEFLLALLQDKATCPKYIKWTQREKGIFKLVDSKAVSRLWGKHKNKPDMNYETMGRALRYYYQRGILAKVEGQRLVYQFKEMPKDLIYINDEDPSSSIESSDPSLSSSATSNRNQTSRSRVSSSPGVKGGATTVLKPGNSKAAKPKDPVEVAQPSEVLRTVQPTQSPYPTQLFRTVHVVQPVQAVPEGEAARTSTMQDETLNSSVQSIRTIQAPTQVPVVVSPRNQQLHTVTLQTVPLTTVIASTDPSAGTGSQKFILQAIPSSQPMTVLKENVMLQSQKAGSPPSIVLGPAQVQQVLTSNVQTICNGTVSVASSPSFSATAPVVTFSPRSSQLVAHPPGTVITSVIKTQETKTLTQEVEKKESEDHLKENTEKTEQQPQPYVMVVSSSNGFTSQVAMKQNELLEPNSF
Procedure, shortened: as §1

EHF = biological target: T5, EHF (Homo sapiens, UniProt Q9NZC4 1-300)
T5 sequence: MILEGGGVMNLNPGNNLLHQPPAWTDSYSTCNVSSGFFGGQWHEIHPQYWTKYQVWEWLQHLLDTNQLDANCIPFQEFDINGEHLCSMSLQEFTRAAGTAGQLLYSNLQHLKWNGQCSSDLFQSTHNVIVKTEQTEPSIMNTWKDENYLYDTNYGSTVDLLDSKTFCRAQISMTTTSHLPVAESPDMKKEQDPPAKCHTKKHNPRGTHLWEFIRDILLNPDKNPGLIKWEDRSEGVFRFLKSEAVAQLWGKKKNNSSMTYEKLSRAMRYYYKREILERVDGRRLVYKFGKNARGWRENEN
Procedure, shortened: as §1

SPI1 = SPI1 (Homo sapiens, UniProt P17947 1-270)
Procedure, shortened: as §1

SPIB = SPIB (Homo sapiens, UniProt Q01892 1-262)
Chain of SPIB (Q01892 whole entry): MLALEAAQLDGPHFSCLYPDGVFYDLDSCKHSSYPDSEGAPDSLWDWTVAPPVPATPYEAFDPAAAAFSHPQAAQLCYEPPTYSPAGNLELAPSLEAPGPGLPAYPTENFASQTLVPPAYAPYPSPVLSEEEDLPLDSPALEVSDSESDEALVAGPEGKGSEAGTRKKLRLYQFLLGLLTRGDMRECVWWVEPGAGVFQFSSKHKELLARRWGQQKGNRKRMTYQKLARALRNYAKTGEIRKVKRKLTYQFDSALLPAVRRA
Procedure, shortened: as §1

ELK3 = biological target: T6, ELK3 (Homo sapiens, UniProt P41970 1-407)
T6 sequence: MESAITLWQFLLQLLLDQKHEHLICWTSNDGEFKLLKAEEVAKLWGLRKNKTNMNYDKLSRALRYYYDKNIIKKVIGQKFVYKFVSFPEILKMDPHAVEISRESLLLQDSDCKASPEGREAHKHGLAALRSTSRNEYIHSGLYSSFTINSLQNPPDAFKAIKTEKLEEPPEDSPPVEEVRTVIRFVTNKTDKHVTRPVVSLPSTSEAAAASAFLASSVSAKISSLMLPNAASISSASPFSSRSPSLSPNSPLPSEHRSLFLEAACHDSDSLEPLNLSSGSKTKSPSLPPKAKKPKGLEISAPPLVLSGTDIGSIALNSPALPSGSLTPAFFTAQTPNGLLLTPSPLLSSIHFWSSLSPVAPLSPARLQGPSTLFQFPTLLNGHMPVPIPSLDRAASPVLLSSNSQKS
Procedure, shortened: as §1

TCGTAC
binding signal (FLI1): 1.13 fold enrichment (6-mer frequency, TF over GST control) | binding signal (ELK1): 1.13 fold enrichment (6-mer frequency, TF over GST control) | binding signal (GABPA): 1.18 fold enrichment (6-mer frequency, TF over GST control) | binding signal (ERG): 1.06 fold enrichment (6-mer frequency, TF over GST control) | binding signal (ELF1): 1.14 fold enrichment (6-mer frequency, TF over GST control) | binding signal (EHF): 1.14 fold enrichment (6-mer frequency, TF over GST control) | binding signal (SPI1): 1.06 fold enrichment (6-mer frequency, TF over GST control) | binding signal (SPIB): 1.04 fold enrichment (6-mer frequency, TF over GST control) | binding signal (ELK3): 1.11 fold enrichment (6-mer frequency, TF over GST control)

CCACGC
binding signal (FLI1): 1.28 fold enrichment (6-mer frequency, TF over GST control) | binding signal (ELK1): 1.2 fold enrichment (6-mer frequency, TF over GST control) | binding signal (GABPA): 1.28 fold enrichment (6-mer frequency, TF over GST control) | binding signal (ERG): 1.16 fold enrichment (6-mer frequency, TF over GST control) | binding signal (ELF1): 1.22 fold enrichment (6-mer frequency, TF over GST control) | binding signal (EHF): 1.12 fold enrichment (6-mer frequency, TF over GST control) | binding signal (SPI1): 1.07 fold enrichment (6-mer frequency, TF over GST control) | binding signal (SPIB): 1.14 fold enrichment (6-mer frequency, TF over GST control) | binding signal (ELK3): 1.31 fold enrichment (6-mer frequency, TF over GST control)

CTAGGC
binding signal (FLI1): 1.17 fold enrichment (6-mer frequency, TF over GST control) | binding signal (ELK1): 1.1 fold enrichment (6-mer frequency, TF over GST control) | binding signal (GABPA): 1.23 fold enrichment (6-mer frequency, TF over GST control) | binding signal (ERG): 1.13 fold enrichment (6-mer frequency, TF over GST control) | binding signal (ELF1): 1.14 fold enrichment (6-mer frequency, TF over GST control) | binding signal (EHF): 1.01 fold enrichment (6-mer frequency, TF over GST control) | binding signal (SPI1): 1.07 fold enrichment (6-mer frequency, TF over GST control) | binding signal (SPIB): 1.05 fold enrichment (6-mer frequency, TF over GST control) | binding signal (ELK3): 1.1 fold enrichment (6-mer frequency, TF over GST control)

CACAAA
binding signal (FLI1): 1.06 fold enrichment (6-mer frequency, TF over GST control) | binding signal (ELK1): 1.06 fold enrichment (6-mer frequency, TF over GST control) | binding signal (GABPA): 1.12 fold enrichment (6-mer frequency, TF over GST control) | binding signal (ERG): 1.12 fold enrichment (6-mer frequency, TF over GST control) | binding signal (ELF1): 1.13 fold enrichment (6-mer frequency, TF over GST control) | binding signal (EHF): 1.11 fold enrichment (6-mer frequency, TF over GST control) | binding signal (SPI1): 1.13 fold enrichment (6-mer frequency, TF over GST control) | binding signal (SPIB): 1.04 fold enrichment (6-mer frequency, TF over GST control) | binding signal (ELK3): 1.19 fold enrichment (6-mer frequency, TF over GST control)

TATAAG
binding signal (FLI1): 1.15 fold enrichment (6-mer frequency, TF over GST control) | binding signal (ELK1): 1.23 fold enrichment (6-mer frequency, TF over GST control) | binding signal (GABPA): 1.16 fold enrichment (6-mer frequency, TF over GST control) | binding signal (ERG): 1.12 fold enrichment (6-mer frequency, TF over GST control) | binding signal (ELF1): 1.17 fold enrichment (6-mer frequency, TF over GST control) | binding signal (EHF): 1.1 fold enrichment (6-mer frequency, TF over GST control) | binding signal (SPI1): 1.13 fold enrichment (6-mer frequency, TF over GST control) | binding signal (SPIB): 1.12 fold enrichment (6-mer frequency, TF over GST control) | binding signal (ELK3): 1.24 fold enrichment (6-mer frequency, TF over GST control)

GACTAC
binding signal (FLI1): 1.17 fold enrichment (6-mer frequency, TF over GST control) | binding signal (ELK1): 1.19 fold enrichment (6-mer frequency, TF over GST control) | binding signal (GABPA): 1.15 fold enrichment (6-mer frequency, TF over GST control) | binding signal (ERG): 1.07 fold enrichment (6-mer frequency, TF over GST control) | binding signal (ELF1): 1.15 fold enrichment (6-mer frequency, TF over GST control) | binding signal (EHF): 1.12 fold enrichment (6-mer frequency, TF over GST control) | binding signal (SPI1): 1.12 fold enrichment (6-mer frequency, TF over GST control) | binding signal (SPIB): 1.19 fold enrichment (6-mer frequency, TF over GST control) | binding signal (ELK3): 1.1 fold enrichment (6-mer frequency, TF over GST control)

TTAAAT
binding signal (FLI1): 1.17 fold enrichment (6-mer frequency, TF over GST control) | binding signal (ELK1): 1.11 fold enrichment (6-mer frequency, TF over GST control) | binding signal (GABPA): 1.1 fold enrichment (6-mer frequency, TF over GST control) | binding signal (ERG): 1.11 fold enrichment (6-mer frequency, TF over GST control) | binding signal (ELF1): 1.19 fold enrichment (6-mer frequency, TF over GST control) | binding signal (EHF): 1.14 fold enrichment (6-mer frequency, TF over GST control) | binding signal (SPI1): 1.12 fold enrichment (6-mer frequency, TF over GST control) | binding signal (SPIB): 1.13 fold enrichment (6-mer frequency, TF over GST control) | binding signal (ELK3): 1.25 fold enrichment (6-mer frequency, TF over GST control)
